# Bioassay records: PubChem BioAssay, National Center for Advancing Translational Sciences (NCATS)
# Shown are actives, neighbours in structure and some others; about 2.5% of the full set was active somewhere.
# Pol eta inh: DNA polymerase eta (human) inhibition. Potency, µM (highest dose often 114 µM), inactives show at the top dose activity change, negative = inhibition, actives largely listed as inhibitors. recombinant Pol eta, fluorescent DNA replication assay. hit rate 1.2% among 390,000. Q9Y253; further: on the % scale 0 is the no-effect control and ±100 the full control effect
#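 Fluorescent replication assay: 50 nM final substrate added after a 15 min room-temperature compound preincubation with 10 nM enzyme. Signal taken at 0 min and again at 10 min.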
# POLK inh: blocks human DNA polymerase kappa activity; Q9UBT6; purified Pol kappa, fluorescent DNA synthesis assay, 10 min; Potency, µM (doses to about 107 µM), for inactives: at the highest dose activity, negative = inhibition, hits mostly inhibitors; hit rate 0.53% among 400,000; AID 588579; further: on the % scale 0 is the no-effect control and ±100 the full control effect
# Target sequence (Q9UBT6 whole entry, looked up): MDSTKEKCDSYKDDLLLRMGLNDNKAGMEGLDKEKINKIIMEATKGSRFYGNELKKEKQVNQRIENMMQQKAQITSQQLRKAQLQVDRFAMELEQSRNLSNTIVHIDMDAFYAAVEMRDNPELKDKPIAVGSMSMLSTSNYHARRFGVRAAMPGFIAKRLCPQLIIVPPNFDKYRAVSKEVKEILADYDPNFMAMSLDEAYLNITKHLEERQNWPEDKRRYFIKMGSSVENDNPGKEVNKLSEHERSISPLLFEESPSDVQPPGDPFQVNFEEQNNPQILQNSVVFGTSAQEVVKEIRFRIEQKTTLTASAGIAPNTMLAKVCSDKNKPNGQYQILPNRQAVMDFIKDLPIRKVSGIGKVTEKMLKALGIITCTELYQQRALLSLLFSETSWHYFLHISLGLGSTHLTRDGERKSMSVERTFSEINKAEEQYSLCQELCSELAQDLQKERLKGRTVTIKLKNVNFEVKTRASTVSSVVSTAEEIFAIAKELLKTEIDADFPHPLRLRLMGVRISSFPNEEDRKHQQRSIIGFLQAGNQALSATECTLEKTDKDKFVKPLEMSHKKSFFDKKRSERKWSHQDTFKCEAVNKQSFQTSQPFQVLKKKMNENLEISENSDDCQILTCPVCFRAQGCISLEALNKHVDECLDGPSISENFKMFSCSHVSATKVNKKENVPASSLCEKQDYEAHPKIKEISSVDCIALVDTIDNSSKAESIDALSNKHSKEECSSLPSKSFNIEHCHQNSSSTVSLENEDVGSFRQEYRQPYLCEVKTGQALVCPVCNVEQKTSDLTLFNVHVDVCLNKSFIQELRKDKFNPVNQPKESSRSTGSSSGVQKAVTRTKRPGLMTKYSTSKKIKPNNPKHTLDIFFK
#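 10 nM Pol kappa was preincubated with compounds for 15 min at room temperature. Reaction started with 50 nM (final) substrate. Fluorescence read kinetically at 0 and 10 min.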
# L3MBTL1 inh: L3MBTL1 (human) inhibition; Q9Y468; AlphaScreen L3MBTL1–H3K9me1 peptide binding; Potency, µM (top dose mostly 57.1 µM), without a hit: top-dose activity, negative = inhibition, actives largely listed as inhibitors; hit rate 0.66% among 230,000; further: on the % scale 0 is the no-effect control and ±100 the full control effect; nearly all actives have a fitted effect of over 60% in size
#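 Read-out is AlphaScreen signal from streptavidin donor and nickel chelate acceptor beads (10 ug/mL final each) bridging L3MBTL1 (50 nM) and biotinylated K9-monomethylated H3(1-15) peptide (75 nM), after 30 min compound exposure at room temperature.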
# Pol iota inh: blocks human DNA polymerase iota activity; Potency, µM (titrated, usually from 115 µM), inactives show at the highest dose activity, negative = inhibition, most hits filed as inhibitors; Pol iota fluorescent replication assay, 10 min; hit rate 1% among 390,000; Q9UNA4
#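 Fluorescent replication assay read twice, at 0 min and 10 min after adding 50 nM (final) substrate. Enzyme (10 nM) and compounds were first incubated 15 min at room temperature; enzyme-free buffer wells were negative controls.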
# POLB inh: blocks human DNA polymerase beta activity; hit rate 1.3% among 340,000; Potency, µM (highest dose often 114 µM), for inactives: at the top dose activity change, negative = inhibition, usual class: inhibitors; P06746; Pol beta primer extension/strand displacement, fluorescence kinetic; further: on the % scale 0 is the no-effect control and ±100 the full control effect
#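 Reaction started by 50 nM substrate onto compound-treated Pol beta (10 nM, 15 min preincubation, room temperature); plates read at 0 min and 10 min. Normalized concentration-effect data fitted by four-parameter Hill equation.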
# APE1 inh: inhibitors of human APE1 endonuclease; recombinant APE1, TAMRA/BHQ-2 abasic DNA cleavage fluorescence; Potency, µM (top dose mostly 65.8 µM), for inactives: top-dose activity change, negative = inhibition, most hits filed as inhibitors; hit rate 0.35% among 350,000; AID 2517;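 further: plate controls were vehicle for no effect and reference inhibitor for full effect; nearly all actives have a fitted effect of over 55% in size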
#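 APE1 at 0.75 nM final was preincubated with compound 15 min at room temperature, then 50 nM double-stranded THF abasic-site substrate (5'-TAMRA/3'-BHQ-2) was added. Fluorescence (ex 525/em 598 nm) was read kinetically; third-minus-first read gave activity.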
# The depositor's hits bear a star; ? = inconclusive; / = not tested or not shown; ! = a repeat was not active; [ ] = dose if it differs, or a comment. The call rests on the fitted dose curve; in most records, active means well fitted curve in the direction sought with a large enough effect; inconclusive means small, poorly fitted or top-dose-only effect, or another doubt; inactive means no such curve, though single readings can be large; an effect the other way counts as inactive or inconclusive. Potency means the concentration at half of the fitted maximal effect.
SMILES,Pol eta inh,POLK inh,L3MBTL1 inh,Pol iota inh,POLB inh,APE1 inh
COc1ccc(NC(=O)C[C@@H]2C(=O)N(Cc3ccccc3)CC2(C)C)cc1,-0.1%,/,/,/,/,/
Nc1ccccc1SC(CC(=O)c1ccccc1)c1ccc([N+](=O)[O-])cc1 (configuration not stated),-6.0%,/,/,/,/,/
COc1cccc(C2CC(c3ccc(NS(C)(=O)=O)cc3)=NN2C(=O)c2ccccc2)c1OC (configuration not stated),?,-22.4%,/,89.1µM*,-7.5%,-12.0%
CC[C@@H](C)[C@H]1O[C@]2(CC[C@H]1C)C[C@@H]1C[C@@H](CC=C(C)[C@@H](O[C@H]3C[C@H](OC)[C@@H](O[C@H]4C[C@H](OC)[C@@H](O)[C@H](C)O4)[C@H](C)O3)[C@@H](C)C=CC=C3CO[C@@H]4[C@H](O)C(C)=C[C@@H](C(=O)O1)[C@]34O)O2,/,-12.9%[60.1 µM],/,/,/,/
O=C1CCCc2c1sc1nc3n(c(=O)c21)CCCCC3,-11.8%,-0.5%,/,15.3%,28.6%,12.1%
Cc1ccc(NC(=S)Nc2cccc3cnccc23)cc1,-14.8%,-4.8%,/,84.0%,-3.3%,-3.1%
COCCCN=C(c1ccco1)n1c(=S)nc(-c2ccco2)n(CCCOC)c1=S,-4.6%,?,?,20µM*,35.5µM*,?
COc1ccc(-n2c(O)c(/C=N/NS(=O)(=O)c3cc(C)ccc3C)c3ccccc3c2=O)cc1OC,?,?,-13.1%,?,?,?
COc1ccc(CCNC(=O)CCc2cn(Cc3ccc(C)cc3)c3ccccc23)c(OC)c1OC,-19.4%,-13.4%,/,0.7%,17.8%,/
O=C(NCc1ccccc1)C(c1ccncc1)N(C(=O)c1ccccn1)c1ccccc1 (configuration not stated),-18.8%,-6.9%,/,38.8%,-5.9%,22.2%
CCOC(=O)c1cnc2cc3c(cn2c1=O)CCCC3,-10.9%,-3.2%,-1.1%,29.5%,-2.4%,-0.6%
COc1ccc(CNC(=O)COC(=O)c2cc(-c3ccco3)nc3ccccc23)cc1,/,/,/,/,7.08µM*,20µM*
O=C(CCN1CCN(c2ccccc2)CC1)N/N=C/c1ccc(O)c(O)c1O,22.4µM*,3.55µM*,5.62µM*,1.26µM*,2.82µM*,1.5%
CN1N=C(C(C)(C)C)CC1=O,-13.7%,3.1%,?,3.98µM*,3.6%,?
CCOC(=O)c1ccc(NC(=O)CSCc2ccco2)cc1,?,?,-4.9%,25.1µM*,?,19.1%
COc1ccc(-c2n[nH]c3c2cnc2ccc(F)cc23)cc1,-10.8%,0.9%[60.1 µM],/,0.3%,6.7%,/
COc1cccc(/C=N/Nc2nnc(C)n2N)c1OCc1ccccc1Cl,-7.0%,-6.1%,9.7%,20µM*,-2.2%[57.1 µM],0.7%
CC(NC(=O)CN1c2cccc3cccc(c23)S1(=O)=O)c1ccc(S(N)(=O)=O)cc1 (configuration not stated),20µM*,?,?,28.2µM*,/,-18.5%
CC(C)(C)C(=O)Nc1ccc(C(=O)CSc2nnc(C3CC3)n2C2CC2)cc1,-6.8%,2.2%,3.0%,-7.9%,/,4.6%
Cc1ccc(C(NC(=O)C(C)C)c2cc([N+](=O)[O-])c3cccnc3c2O)cc1 (configuration not stated),?,-3.7%,25.1µM*,21.1%,23.1%,?
CC1=NN(c2nc(N)nc(/C(C#N)=C/c3ccc([N+](=O)[O-])o3)n2)C(C)(C)C1,17.8µM*,-28.7%,/,?,/,/
Oc1ccc(CNc2cccc(F)c2F)c2cccnc12,/,/,25.1µM*,/,/,34.8%
C#CCOCCOCCOCCNc1nc(N2CCN(C(=O)[C@H](CCC(=O)O)n3cc(C(N)CO)nn3)CC2)nc(N2CCN(C(=O)[C@H](CCC(=O)O)n3cc(C(N)[C@H](C)CC)nn3)CC2)n1 (some centres not stated),8.1%,8.5%,-17.0%,-11.1%,-3.7%,-3.6%
CCc1nnc(NS(=O)(=O)c2ccc(NC(=S)NC(=O)/C=C/c3ccc(OC)cc3)cc2)s1,-11.0%,?,-15.2%,44.7µM*,-8.3%,2.4%
O=C1CC(=O)OC(c2ccc([N+](=O)[O-])cc2)O1,-6.5%,/,/,/,/,/
SMILES,Pol eta inh,POLK inh,L3MBTL1 inh,Pol iota inh,POLB inh,APE1 inh
Oc1c(C(Nc2nccs2)c2ccc(C(F)(F)F)cc2)ccc2cccnc12 (configuration not stated),-2.0%,-17.7%,/,39.8%,-0.7%,9.1%
COC1=CC(=Cc2c(N)n3nc(CC(=O)N4CCCCC4)sc3nc2=O)C=C(OC)C1=O,56.2µM*,?,/,?,16.9%,-14.6%
COCCN=c1scc(-c2cccs2)n1/N=C/c1ccc(O)c(O)c1O,?,?,?,?,4.47µM*,1.7%
Cc1ccccc1C(=O)NC1CCN(CC(=O)NCc2ccccc2)CC1,-8.0%,-4.2%,/,1.5%,8.4%,-4.6%
NC(=O)c1ccsc1NC(=O)c1ccc(N2CCCC2=O)cc1,25.1µM*,?,/,?,31.6µM*,-12.4%
Cc1ccc(S(=O)(=O)N2CCCCC2)cc1NC(=O)Cn1cnnn1,-4.0%,-5.7%,4.8%,25.7%,10.9%,-1.7%
C=CC1=C2C=C(C3CC3)N(C3CCCCC3)C=C2C(=O)C(C)(OC(=O)c2ccco2)C1=O (configuration not stated),/,/,/,/,/,-1.8%[12.4 µM]
NC(=S)N=Nc1c(O)[nH]c2ccc(F)cc12,-15.0%,-4.3%,-6.3%,32.1%,28.4%,-5.3%
Cc1oc(-c2ccccc2)nc1C(=O)O,9.0%,-10.7%,15.1%,12.6%,21.6%,14.8%
Cc1noc(/C=C/c2ccc(-c3ccccc3Cl)o2)c1[N+](=O)[O-],12.6µM*,420.3%,/,?,36.5%,-1.5%
COCCCNC(=S)NNC(=O)c1ccccn1,-8.9%,-11.5%,8.91µM*,93.1%,4.4%,-2.0%
CCOc1cc(N2CCOCC2)c(OCC)cc1NC(=O)C1CC(=O)N(c2ccc(C)cc2)C1 (configuration not stated),-15.7%,2.7%,-1.7%,16.1%,/,4.8%
COc1ccc(CCNC(=O)CCCn2c(=O)c3ccccc3n(CC(=O)Nc3ccccc3C)c2=O)cc1OC,-13.1%,-6.6%,/,21.7%,?,/
Nn1cnnc1N/N=C/c1ccc(F)cc1,-13.3%,5.9%,-1.6%,15.8µM*,-5.3%,15.7%
O=C(Cc1cc(=O)[nH][nH]1)N/N=C/C(Cl)=C/c1ccccc1,?,-29.8%,-15.8%,3.16µM*!,50.1µM*,-5.5%
CCOc1ccc(-n2ccn3c(CC(C)CC(=O)O)nnc3c2=O)cc1 (configuration not stated),-11.4%,2.1%,/,-14.4%,0.7%,/
Cc1cc(C)cc(-n2c(SCC(=O)N3CCCC3)nc3c([nH]c4ccccc43)c2=O)c1,-1.2%,-5.0%[60.1 µM],/,19.5%,-1.1%,/
O=C(N/N=C/c1ccc2c(c1)OCO2)c1ccc(NS(=O)(=O)c2cccs2)cc1,-11.4%,-19.1%,-0.5%,125.6%,-1.9%,13.0%
CN(C)c1ccc(C=O)cc1[N+](=O)[O-],/,-7.0%,/,9.9%,/,/
COc1ccccc1C1CC(c2ccc(NS(C)(=O)=O)cc2)=NN1C(=O)c1ccccc1 (configuration not stated),-9.8%,-5.2%,/,12.4%,0.5%,-2.4%
